Data published in PubChem BioAssay (NCI).
Compounds without any hit were thinned out: in the full panel of roughly 83,000, 20% have a hit.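 Testing used 96-well plates and a 48-hour single-concentration exposure. Example: -40 means 40% of the starting cells died.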 A number with no mark means an inactive call. Activity calls are given as the source filed them. Rule for the calls: active = growth percent below 10; inactive = the rest.

Tested on: UACC-62 melanoma
Experiment: NCI-60 one-dose screen, 48 h (100 = growth as untreated, 0 = no growth, -100 = all killed)
Conditions: 10 µM unless noted

SMILES	growth
CCc1ccc(-c2ccc(COc3ccc(CC4SC(=O)NC4=O)cc3)cc2)cc1 (configuration not stated)	60.2%
Cn1cc(-c2noc(-c3cn(C)c4ncc(F)cc34)n2)c2ccccc21	80.1%
Clc1ccc2nc(-c3ccc(-c4ccc(/C=N/NC5=NCCN5)cc4)s3)cn2c1	102%
CC(C)CCSc1nc(N)nc2nc[nH]c12	82.3%

Tested on: LOX IMVI melanoma
Experiment: as above
Conditions: 10 µM unless noted

SMILES	growth
O=C(COc1cccc(/C=C2\Oc3ccccc3C2=O)c1)c1ccc([N+](=O)[O-])cc1	88.6%
CC[C@]12C=CCN3CC[C@@]4(c5ccc(OC)cc5N(C)[C@H]4[C@@](O)(C(=O)OC)[C@@H]1OC(=O)CCC(=O)N[C@H](Cc1c[nH]c4ccccc14)C(=O)OC)[C@@H]32	-54.4% [100 µM] (active)
C=C(C)[C@@H]1CC[C@]2(C(N)=O)CC[C@]3(C)[C@H](CC[C@@H]4[C@@]5(C)C/C(=C/c6cccnc6)[C@H](O)C(C)(C)[C@@H]5CC[C@]43C)[C@@H]12	-35.9% [100 µM] (active)
CSc1nc2sc3cc(Cl)c(Cl)cc3n2c(=N)c1C#N	94.5%
COc1ccc(/C=C2\N=C(Nc3ccccc3)N(NC(=O)c3ccccn3)C2=O)cc1	95.5%
O=C(NCCCNC(=O)OCc1ccc2cccc(O)c2n1)OCc1ccc2cccc(O)c2n1	-73.2% (active)
COc1cc(C(=O)/C=C/c2c(-c3ccc(F)cc3)nc3sccn23)cc(OC)c1OC	15.6%
CCCCCCCCCCCCNC(=S)N/N=C/c1ccccc1O	60.5%
